test system: EGFR; details: concentration: 1 μM,replicates: in singlicate; n = 1
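Also: KINOMEscan kinase panel screen.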

Row | Structure (SMILES) | %Inh [%]
1 | Cc1cccc2c(-c3ccncc3)c(-c3ccc(F)cc3)nn12.Cl [GW461487] | 19
2 | COc1cccc(C2=C(Nc3cccc(Cl)c3)C(=O)NC2=O)c1 [SB-341556] | 25
3 | OCCn1cc(-c2cnc3nnn(Cc4ccc5ncccc5c4)c3n2)cn1 | 0
4 | CC(=O)c1c(-c2ccncc2)[nH]c(-c2ccncc2)c1C [GW493036] | 37
5 | Cn1ccc2ncnc(Oc3ccc(NC(=O)Nc4cncc(C(F)(F)F)c4)c(Cl)c3)c21 | 0
6 | O=c1[nH]cc(-c2ccc(O)cc2)c2sc(-c3ccncc3)cc12 [GSK1033723] | 32
7 | COC(=O)c1cccc(NC(=O)NC2CCN(c3ccnc(NCc4ccc(F)cc4)n3)CC2)c1 [GSK1379860] | 51
8 | Cn1ccc2ncnc(Oc3ccc(NC(=O)Nc4cccc(C(F)(F)F)c4)c(F)c3)c21 | 12
9 | Cl.c1ccc(Oc2ccc(Nc3ccnc4cc(-c5ccc(CN6CCNCC6)o5)ccc34)cc2)nc1 [GW567142] | 97.7
10 | CS(=O)(=O)c1cccc(CNc2nc(Nc3ccc4c(c3)[C@@H]3C[C@@H]4CNC3=O)ncc2C(F)(F)F)c1 | 5
11 | C[C@@H](Oc1cc(-n2cnc3ccc(-c4ccncc4)cc32)sc1C(N)=O)c1ccccc1Cl [GSK483724] | 36
12 | CCOC(=O)N1CCC(n2cnc(-c3ccc(F)cc3)c2-c2ccnc(N)n2)CC1 [SB-219952] | 32
13 | Cn1ccc2ncnc(Oc3ccc(NC(=O)Nc4cc(C(C)(C)C)on4)c(Cl)c3)c21 | 50
14 | Cc1n[nH]c2cc(Nc3ccnc(Nc4cccc(CN5CCOCC5)c4)n3)ccc12 [GW682569] | 22
15 | NC(=O)c1ccc(-c2cc3ncnc(SCC(=O)O)c3s2)cc1 | 0
16 | Cc1ccc(CC(=O)N2CCc3cc(-c4cn(C)c5ncnc(N)c45)ccc32)cc1 [GSK2634758] | 27
17 | COc1ccc(Nc2nccc(N3CCC(NC(=O)c4cccc(C#N)c4)C3)n2)cc1 (stereo not shown) [GSK1379730] | 29
18 | Cn1ccc2ncnc(Oc3ccc(NC(=O)Nc4cccc(C(F)(F)F)c4)c(Cl)c3)c21 | 5
19 | O=C(Nc1ccccc1)c1cccc(Oc2ccc3nccn3n2)c1 | 3
20 | Cn1ccc2ncnc(Oc3ccc(NC(=O)Nc4cnn(C(C)(C)C)c4)c(Cl)c3)c21 | 25
21 | CCn1c(-c2nonc2N)nc2cncc(CNC3CCNCC3)c21.Cl [SB-747651] | 35
22 | COc1cc2nccc(Nc3ccc(Oc4ccccc4)cc3)c2cc1OC.Cl [GI261656] | 88
23 | Cl.Cl.NC[C@H](CC1CCCCC1)NC(=O)c1ccc(-c2ccnc3[nH]ccc23)s1 [GSK1581428] | 28
24 | Cc1cccc(-c2nc(Nc3ccncc3)c3sccc3n2)n1 [GW869641] | 16

test system: EIF2AK1; details: concentration: 1 μM,replicates: in singlicate; n = 1

Row | Structure (SMILES) | %Inh [%]
25 | CNC(=O)c1ccccc1Nc1nc(Nc2cccc(CS(C)(=O)=O)c2)ncc1C.O=CO [GSK1520489] | 0
26 | O=C(Nc1n[nH]c2cc(-c3ccco3)ccc12)C1CC1 [SB-737447] | 0
27 | CSc1nccc(-c2c(-c3ccc(F)cc3)ncn2CCCN2CCOCC2)n1.Cl [SB-217146] | 0
28 | COc1cccc(CNC(=O)NC2CCN(c3ccnc(Nc4cc(OC)c(OC)c(OC)c4)n3)C2)c1 (stereo not shown) [GSK1379765] | 0
29 | Cn1cc(-c2cccc3c(N)c(C(N)=O)nnc23)cn1 | 18
30 | Cc1ccc(Nc2ccnc(Nc3ccc4c(c3)CS(=O)(=O)C4)n2)cc1O.Cl [GW579362] | 17
31 | CC(C(=O)NC1CCN(c2ccnc(Nc3ccc(F)cc3)n2)C1)c1ccc(Cl)cc1 (stereo not shown) [GSK1379713] | 0
32 | COc1cc2c(Nc3ccc(NC(=O)c4ccccc4)cc3)ncnc2cc1OCCCN1CCOCC1 [GSK301329] | 4
33 | N#Cc1cccc(C(=O)NC2CCN(c3ccnc(Nc4ccc(F)cc4)n3)C2)c1 (stereo not shown) [GSK1379708] | 0
34 | CN1CCN(CCCNc2nccc(-c3c(-c4ccc(F)cc4)nn4cc(C(N)=O)ccc34)n2)CC1 [GW622475] | 8
35 | O=C(Nc1cccc(C(F)(F)F)c1)c1cccc(Oc2ccc3nccn3n2)c1 | 0
36 | COC(=O)Nc1nc2cc(Oc3ccc(NC(=O)Nc4cc(C(F)(F)F)ccc4Cl)cc3)ccc2[nH]1.Cl [GW697465] | 0
37 | Cn1ccc2ncnc(Oc3ccc(NC(=O)Nc4ccnc(C(F)(F)F)c4)c(Cl)c3)c21 | 0
38 | Cc1cccc2c(-c3ccncc3)c(-c3ccc(F)cc3)nn12.Cl [GW461487] | 0
39 | COc1cccc(C2=C(Nc3cccc(Cl)c3)C(=O)NC2=O)c1 [SB-341556] | 9
40 | OCCn1cc(-c2cnc3nnn(Cc4ccc5ncccc5c4)c3n2)cn1 | 0
41 | CC(=O)c1c(-c2ccncc2)[nH]c(-c2ccncc2)c1C [GW493036] | 17
42 | Cn1ccc2ncnc(Oc3ccc(NC(=O)Nc4cncc(C(F)(F)F)c4)c(Cl)c3)c21 | 0
43 | O=c1[nH]cc(-c2ccc(O)cc2)c2sc(-c3ccncc3)cc12 [GSK1033723] | 12

Row | Structure (SMILES) | %Inh [%]
44 | COC(=O)c1cccc(NC(=O)NC2CCN(c3ccnc(NCc4ccc(F)cc4)n3)CC2)c1 [GSK1379860] | 0
45 | Cn1ccc2ncnc(Oc3ccc(NC(=O)Nc4cccc(C(F)(F)F)c4)c(F)c3)c21 | 0
46 | Cl.c1ccc(Oc2ccc(Nc3ccnc4cc(-c5ccc(CN6CCNCC6)o5)ccc34)cc2)nc1 [GW567142] | 0
47 | CS(=O)(=O)c1cccc(CNc2nc(Nc3ccc4c(c3)[C@@H]3C[C@@H]4CNC3=O)ncc2C(F)(F)F)c1 | 0
48 | C[C@@H](Oc1cc(-n2cnc3ccc(-c4ccncc4)cc32)sc1C(N)=O)c1ccccc1Cl [GSK483724] | 4
49 | CCOC(=O)N1CCC(n2cnc(-c3ccc(F)cc3)c2-c2ccnc(N)n2)CC1 [SB-219952] | 19
50 | Cn1ccc2ncnc(Oc3ccc(NC(=O)Nc4cc(C(C)(C)C)on4)c(Cl)c3)c21 | 3
51 | Cc1n[nH]c2cc(Nc3ccnc(Nc4cccc(CN5CCOCC5)c4)n3)ccc12 [GW682569] | 0
52 | NC(=O)c1ccc(-c2cc3ncnc(SCC(=O)O)c3s2)cc1 | 0
53 | Cc1ccc(CC(=O)N2CCc3cc(-c4cn(C)c5ncnc(N)c45)ccc32)cc1 [GSK2634758] | 46
54 | COc1ccc(Nc2nccc(N3CCC(NC(=O)c4cccc(C#N)c4)C3)n2)cc1 (stereo not shown) [GSK1379730] | 0
55 | Cn1ccc2ncnc(Oc3ccc(NC(=O)Nc4cccc(C(F)(F)F)c4)c(Cl)c3)c21 | 0
56 | O=C(Nc1ccccc1)c1cccc(Oc2ccc3nccn3n2)c1 | 0
57 | Cn1ccc2ncnc(Oc3ccc(NC(=O)Nc4cnn(C(C)(C)C)c4)c(Cl)c3)c21 | 0
58 | CCn1c(-c2nonc2N)nc2cncc(CNC3CCNCC3)c21.Cl [SB-747651] | 2
59 | COc1cc2nccc(Nc3ccc(Oc4ccccc4)cc3)c2cc1OC.Cl [GI261656] | 0
60 | Cl.Cl.NC[C@H](CC1CCCCC1)NC(=O)c1ccc(-c2ccnc3[nH]ccc23)s1 [GSK1581428] | 0
61 | Cc1cccc(-c2nc(Nc3ccncc3)c3sccc3n2)n1 [GW869641] | 17

Source: publication PMC5540273 (PLoS ONE, 2017)
